According to the supplement of paper PMC13380429:
Counter-ions that a name gives are not always drawn.

Tested on: Vero E6 infected with SARS-CoV-2
Assay: inhibition of SARS-CoV-2 cytopathic effect; higher = more antiviral protection, active = above 15
Conditions: 48 h

Measured: inhibition of SARS-CoV-2 cytopathic effect

NC12CC3CC(CC(C3)C1)C2 [amantadine]
inactive: 1 nM 0.16% | 8.33 nM 1.94% | 100 nM 0.25% | 833.33 nM 0.33% | 10000 nM 3.28%

CSCC[C@H](NC(=O)[C@H](Cc1ccccc1)NC(=O)CNC(=O)CNC(=O)[C@@H](N)Cc1ccc(O)cc1)C(=O)O [metenkephalin]
inactive: 1 nM 0.74% | 8.33 nM -1.23% | 100 nM 1.24% | 833.33 nM -4.78% | 10000 nM -5.57%

Cc1cccc(C)c1NC(=O)c1ccc(N)cc1 [ameltolide]
inactive: 1 nM 0.76% | 8.33 nM 1.03% | 100 nM 0.37% | 833.33 nM -0.04% | 10000 nM -2.67%

C=CC(=O)N1CCC[C@@H](n2nc(-c3ccc(Oc4ccccc4)cc3)c3c(N)ncnc32)C1 [ibrutinib]
inactive: 1 nM -2.27% | 8.33 nM -1.2% | 100 nM 0.01% | 833.33 nM -0.37% | 10000 nM 1.62%

C=CC(=O)Nc1cccc(C)c1Nc1ncc2cc(-c3c(Cl)c(OC)cc(OC)c3Cl)ccc2n1
inactive: 1 nM -1.66% | 8.33 nM -0.88% | 100 nM -0.76% | 833.33 nM 0.98% | 10000 nM 3.67%

COc1ccc2c(C(=S)N(C)CC(=O)O)cccc2c1C(F)(F)F [tolrestat]
inactive: 1 nM 0.38% | 8.33 nM -0.6% | 100 nM -3.79% | 833.33 nM -3.61% | 10000 nM -5.09%

CCC(=O)NCC[C@@H]1CCc2ccc3c(c21)CCO3 [ramelteon]
inactive: 1 nM 0.77% | 8.33 nM -0.74% | 100 nM -1.05% | 833.33 nM 0.28% | 10000 nM -10.8%

CCC(C)(Oc1ccc(C2(c3ccc(OC(C)(CC)C(=O)O)cc3)CCCCC2)cc1)C(=O)O (stereo not given) [clinofibrate]
inactive: 1 nM -0.17% | 8.33 nM -1.53% | 100 nM -1.92% | 833.33 nM -1.83% | 10000 nM 0.41%

O=C(O)[C@@H]1C[C@@H](O)CN1 [L-hydroxyproline]
inactive: 1 nM -3.79% | 8.33 nM -1.12% | 100 nM -0.27% | 833.33 nM -1.36% | 10000 nM -3.93%

C[C@@H](N[C@H]1CCCC[C@@H]1NC(=O)c1ccc(Cl)cc1)c1cccc2ccccc12 [Calhex-231]
inactive: 1 nM -0.12% | 8.33 nM -0.88% | 100 nM 1.31% | 833.33 nM 5.65% | 10000 nM -1.86%

CCN(Cc1ccc(Cl)nc1)/C(=C/[N+](=O)[O-])NC [nitenpyram]
inactive: 1 nM 0.79% | 8.33 nM -0.17% | 100 nM -0.29% | 833.33 nM -1.84% | 10000 nM 1.08%

C[C@]12CCC(=O)C=C1CC[C@@H]1[C@@H]2[C@@H](O)C[C@@]2(C)[C@H]1CC[C@]2(O)C(=O)COC(=O)CCC(=O)O [hydrocortisone-hemisuccinate]
inactive: 1 nM -3.36% | 8.33 nM -5.52% | 100 nM -5.26% | 833.33 nM -3.7% | 10000 nM -4.67%

Cc1ccc(=O)n(-c2ccc(O)cc2)c1
inactive: 1 nM -3.24% | 8.33 nM -0.95% | 100 nM 1.12% | 833.33 nM 2.81% | 10000 nM 1.12%

O=C(c1ccc2nccnc2c1)N1CCCCC1 [ampalex]
inactive: 1 nM -0.24% | 8.33 nM 0.88% | 100 nM 0.65% | 833.33 nM 0.17% | 10000 nM 0.77%

CC(=O)N1CC[N+](C)(C)CC1 [4-acetyl-1,1-dimethylpiperazinium]
inactive: 1 nM 0.03% | 8.33 nM -1.23% | 100 nM 0.82% | 833.33 nM 1.13% | 10000 nM 0.5%

C=C1C(=O)[C@]23[C@H](O)[C@H]1CC[C@H]2[C@@]12CO[C@]3(O)[C@@H](O)[C@@H]1C(C)(C)CC[C@@H]2O [Oridonin (Isodonol)]
active: 10000 nM 43.5%
inactive: 1 nM -0.74% | 8.33 nM 1.14% | 100 nM 0.8% | 833.33 nM 3.78%

Cc1cccc(C)c1NC(=O)[C@@H](C)N [tocainide]
inactive: 1 nM 1.21% | 8.33 nM 0.17% | 100 nM -6.26% | 833.33 nM 1.04% | 10000 nM -4.59%

N#Cc1cc(-c2n[nH]c(-c3ccncc3)n2)ccn1 [topiroxostat]
inactive: 1 nM 0.4% | 8.33 nM 0.34% | 100 nM 3.87% | 833.33 nM -0.47% | 10000 nM 0.11%

COCCN1CCC(C(=O)NO)(S(=O)(=O)c2ccc(Oc3ccc(OC(F)(F)F)cc3)cc2)CC1
inactive: 1 nM 3.42% | 8.33 nM 2.45% | 100 nM 2.99% | 833.33 nM 3.32% | 10000 nM 1.34%

CC/C(=C(\c1ccc(O)cc1)c1ccc(OCCNC)cc1)c1ccccc1 [Endoxifen HCl]
active: 10000 nM 57%
inactive: 1 nM -1.34% | 8.33 nM 7.36% | 100 nM 10.6% | 833.33 nM -0.77%

NC(=O)C[C@H](N)C(=O)O [L-asparagine]
inactive: 1 nM -2.05% | 8.33 nM -1.93% | 100 nM -3.65% | 833.33 nM -1.45% | 10000 nM -0.9%

Cc1ccc(C(=O)c2ccc(CC(=O)O)n2C)cc1 [tolmetin]
inactive: 1 nM -2.48% | 8.33 nM -1.62% | 100 nM -1.05% | 833.33 nM -0.39% | 10000 nM 0.75%

CCCN1C[C@H](CSC)C[C@@H]2c3cccc4[nH]cc(c34)C[C@H]21 [pergolide]
inactive: 1 nM -0.15% | 8.33 nM -0.75% | 100 nM 0.68% | 833.33 nM 0.65% | 10000 nM -1.92%

OCCn1cc(-c2cnc3nnn(Cc4ccc5ncccc5c4)c3n2)cn1
inactive: 1 nM 1.37% | 8.33 nM 2% | 100 nM 1.01% | 833.33 nM 2.71% | 10000 nM 2.26%

C=CCN1C[C@H](C)N([C@H](c2ccc(C(=O)N(CC)CC)cc2)c2cccc(OC)c2)C[C@H]1C
inactive: 1 nM -0.66% | 8.33 nM 1.28% | 100 nM 1.71% | 833.33 nM -0.17% | 10000 nM -1.85%

CCCC[C@@]1(C2CCCC2)Cc2cc(OCCCC(=O)O)c(Cl)c(Cl)c2C1=O
inactive: 1 nM 2.56% | 8.33 nM 0.21% | 100 nM 0.81% | 833.33 nM 2.21% | 10000 nM 2.61%

O=C(O)c1cc2occc2[nH]1
inactive: 1 nM -2.55% | 8.33 nM -2.94% | 100 nM -2.08% | 833.33 nM -2.97% | 10000 nM -2.87%

OCCOc1ccc(/C(=C(/CCCl)c2ccccc2)c2ccccc2)cc1 [ospemifene]
inactive: 1 nM -2.23% | 8.33 nM 1.01% | 100 nM 3.19% | 833.33 nM 3.68% | 10000 nM 8.11%

N=C(NCCC[C@H](N)C(=O)O)N[N+](=O)[O-] [NG-nitro-arginine]
inactive: 1 nM 4.03% | 8.33 nM -0.95% | 100 nM -0.93% | 833.33 nM 0.27% | 10000 nM -0.46%

OCc1c[nH]c2ccccc12 [indole-3-carbinol]
inactive: 1 nM -1.46% | 8.33 nM 0.47% | 100 nM -3.76% | 833.33 nM -0.69% | 10000 nM -14.3%
